High-throughput results: PubChem BioAssay, several laboratories
HIF-2a block: inhibitors of HIF-2a; 786-0 RCC cells HIF-2a reporter, luciferase luminescence, overnight; inhibition, % at 18.8 µM; hit rate 0.72% among 360,000; AID 624352;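 active means inhibition of the luminescence signal of 40% or more relative to plate controls, in a single-dose primary screen at 18.75 µM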
CF NFkB block: cystic fibrosis NF-kB activation inhibition | hit rate 0.86% among 360,000 | AID 588850 | inhibition, % at 5 µM | KKLEB NF-kB-GFP reporter, PAF-induced, GFP fluorescence overnight;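 active means at least 50% inhibition at 5 µM, scaled per plate between neutral and stimulator controls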;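 further: PAF is a Pseudomonas aeruginosa culture filtrate used as stimulus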
Peg3 promoter: inhibitors of Peg3 promoter; HeLa PEG-Prom luciferase reporter, luminescence, overnight; inhibition, % at 20 µM; hit rate 1.7% among 360,000; AID 588405;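 active means inhibition of at least 50% at 20 µM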
TRPM1 prom inh: MITF TRPM1 promoter inhibition in SK-MEL-5 cells; SK-MEL-5 TRPM1 promoter luciferase, 24 h; inhibition, % at 12.5 µM; hit rate 0.83% among 330,000;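 active means mean inhibition across replicates of 60% or more, whatever share of single replicates reaches that level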
ABHD5 PLIN5 PPI: blocks binding of human ABHD5 to perilipin-5 | Q00G26+Q8WTS1 | Split G. princeps luciferase complementation, luminescence, 4 h | inhibition, % at 4 µM | hit rate 0.78% among 360,000;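 active means inhibition above the mean inhibition across every tested compound plus 3 SD, cut at about 22% in these data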
Target sequence (Q00G26 whole entry, looked up): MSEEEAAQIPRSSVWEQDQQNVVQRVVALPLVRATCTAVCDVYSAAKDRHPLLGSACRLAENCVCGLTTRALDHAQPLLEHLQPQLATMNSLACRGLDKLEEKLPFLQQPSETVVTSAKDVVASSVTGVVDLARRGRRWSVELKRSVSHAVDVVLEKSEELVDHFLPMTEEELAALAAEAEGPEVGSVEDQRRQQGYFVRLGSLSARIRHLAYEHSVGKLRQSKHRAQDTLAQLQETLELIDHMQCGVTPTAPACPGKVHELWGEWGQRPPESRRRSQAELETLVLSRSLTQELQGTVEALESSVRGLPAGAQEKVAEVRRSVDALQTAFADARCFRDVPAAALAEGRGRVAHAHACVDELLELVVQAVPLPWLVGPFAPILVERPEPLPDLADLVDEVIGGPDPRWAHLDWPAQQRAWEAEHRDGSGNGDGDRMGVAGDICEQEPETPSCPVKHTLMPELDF
Target sequence (Q8WTS1 whole entry, looked up): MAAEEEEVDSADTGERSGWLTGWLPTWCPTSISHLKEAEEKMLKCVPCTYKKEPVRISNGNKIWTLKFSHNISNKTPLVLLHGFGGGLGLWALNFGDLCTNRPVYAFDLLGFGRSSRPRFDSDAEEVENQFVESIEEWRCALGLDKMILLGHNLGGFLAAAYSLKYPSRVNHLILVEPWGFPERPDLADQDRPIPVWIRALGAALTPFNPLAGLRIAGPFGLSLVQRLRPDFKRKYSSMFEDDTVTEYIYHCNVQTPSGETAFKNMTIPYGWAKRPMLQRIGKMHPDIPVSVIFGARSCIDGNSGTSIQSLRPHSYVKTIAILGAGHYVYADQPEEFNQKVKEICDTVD
KKLEB cytotox: counter-screen for CF NF-kB inhibitors: cytotoxicity. KKLEB CF airway cells viability, ATPlite luminescence, overnight; stronger effect = lower value; cells stimulated with P. aeruginosa culture filtrate. activity change (cytotoxicity), % at 5 µM. hit rate 0.36% among 360,000;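 active means corrected activity change at or below -50% at 5 µM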
Each line names hits and unclear results; the compound was inactive in the other large screens. Only some compounds are listed: those with a hit (about 3% of all), similar ones and a draw of the others.

Cc1ccc(NC(=O)CNC(=O)c2ccc(C)o2)cc1	none
Cc1cc(C)c(S(=O)(=O)N2CCCCC2)cc1N(C)S(=O)(=O)c1ccc(Cl)cc1	Peg3 promoter 98.2
N#C/C(=C/c1ccc(N2CCOCC2)o1)c1ccc(Br)cc1	ABHD5 PLIN5 PPI 63
CC1CCCN(S(=O)(=O)c2ccc(NC(=O)Cn3nnc(-c4ccccc4F)n3)cc2)C1 (stereo unspecified)	ABHD5 PLIN5 PPI 22
COCCNC(=O)c1cc2c(c(-c3cccc(-c4cc5ccccc5o4)c3)n1)[C@H](CCO)N(S(=O)C(C)(C)C)C2 (stereo partly specified)	none (no result: TRPM1 prom inh)
Oc1cccc(-c2nc3c4c(ncn3n2)-c2ccccc2CC42CCCC2)c1	Peg3 promoter 53.7
Cc1oc(-c2ccc(Cl)cc2)nc1CN1CCC(C(=O)N2CCc3ccccc3C2)CC1	Peg3 promoter 79
CN1CCN2c3ccccc3CC(C#N)(C#N)C2C1 (stereo unspecified)	none (no result: TRPM1 prom inh)
O=C(CCCN1C(=O)/C(=C\c2cccs2)SC1=S)Nc1ccc(O)cc1C(=O)O	Peg3 promoter 53.2
CC(CCc1ccccc1)NC(=O)c1ccc(C(=O)NC(C)CCc2ccccc2)cc1 (stereo unspecified)	Peg3 promoter 59, TRPM1 prom inh 74
C/C(N)=C(/C#N)C(=O)CN1C(=O)NC(Cc2c[nH]c3ccccc23)C1=O (stereo unspecified)	none
CCN(CC)C(=O)c1cc(S(=O)(=O)N2CCCCC2)c[nH]1	none (no result: TRPM1 prom inh)
COc1nc(Nc2nc3ccccc3c(=O)[nH]2)nc2ccc(C)cc12	Peg3 promoter 98
CCOC(=O)NNC(=O)CCn1c2c(c3ccccc31)CCCC2	CF NFkB block 62.2
CC/C(=C(\c1ccc(O)cc1)c1ccc(OCCN(C)C)cc1)c1ccccc1	Peg3 promoter 57
Cc1cccc(C)c1NC(=O)C(C1CC1)n1c(=O)c(-c2ccccc2)nc2ccccc21 (stereo unspecified)	none (no result: CF NFkB block, Peg3 promoter, TRPM1 prom inh, KKLEB cytotox)
CSCCC(NC(=O)c1ccccc1Cl)C(=O)NNC(=O)c1ccncc1 (stereo unspecified)	none
COc1ccc(NC(=O)Nc2nnc(CC(=O)Nc3ccccc3)s2)cc1	none
O=C(Nc1ccc(-n2cnnn2)cc1)c1cc(S(=O)(=O)N2CCCC2)ccc1Cl	none
CC1(C)CC(NC(=O)c2ccc(Cl)c(S(=O)(=O)N(Cc3ccccc3)c3ccccc3)c2)CC(C)(C)N1	Peg3 promoter 106.9, TRPM1 prom inh 91.7 (no result: ABHD5 PLIN5 PPI)
O=C(CN1C(=O)COc2ccc(S(=O)(=O)N3CCCCCC3)cc21)NCc1ccc(F)cc1	none
CCN(Cc1ccccc1)S(=O)(=O)c1ccc(C(=O)N(CCCN(C)C)c2nc3cc(C)cc(C)c3s2)cc1	Peg3 promoter 100.1, TRPM1 prom inh 90.0
Clc1ccccc1OCc1nn2c(-c3ccncc3)nnc2s1	none
O=C(Nc1ccc2oc(-c3ccncc3)nc2c1)c1ccccc1	none
CN1CCN(c2ccc(NC(=O)c3ccc(-c4ccc(Cl)cc4)o3)cc2)CC1	Peg3 promoter 98
COc1ccc(CC(N)c2csc(NC(=O)c3cccc(OC(F)(F)F)c3)n2)cc1 (stereo unspecified)	Peg3 promoter 94.4 (no result: TRPM1 prom inh)
O=C(NC1CCCC1)C(c1ccco1)N1CCC(O)(c2ccc(Cl)cc2)CC1 (stereo unspecified)	none (no result: CF NFkB block, Peg3 promoter, TRPM1 prom inh, KKLEB cytotox)
CC(OC(=O)c1nc(Cl)ccc1Cl)C(=O)NCc1ccccc1 (stereo unspecified)	none (no result: TRPM1 prom inh)
O=C(Nc1ccc(Br)c(C(F)(F)F)c1)c1ccc(C(F)(F)F)cc1	CF NFkB block 64.6, KKLEB cytotox -69.3 (no result: TRPM1 prom inh)
O=[N+]([O-])c1c(NCCCO)cc(SCc2ccco2)c2nonc12	none
CCCCCCSc1cccc(-c2nc3cc(C)ccn3c2NCc2ccccc2)c1	none
N#C/C(=C\c1cccnc1)c1ccccc1[N+](=O)[O-]	none
C=C(CN(C)C)C(=O)c1cc(C)ccc1C	HIF-2a block 90, Peg3 promoter 100, TRPM1 prom inh 106, ABHD5 PLIN5 PPI 67
Cc1oc(-c2ccc(Cl)cc2)nc1CN1CCC(C(=O)NCCCN2CCCC(C)C2)CC1 (stereo unspecified)	TRPM1 prom inh 96
COc1cccc(-c2nc(CS(=O)(=O)CC(=O)Nc3cc(OC)ccc3OC)c(C)o2)c1	none
Cc1nn(C)c(=O)n1N(C)c1ncc(C(F)(F)F)cc1Cl	Peg3 promoter 67.0
O=C(c1cc(-c2cccnc2)nc2ccccc12)N1CCN(S(=O)(=O)c2cccs2)CC1	none
C[n+]1ccc(/C=C/c2ccccc2O)c2ccccc21	none
